Assay outcomes (PubChem)
Rows were chosen to be rich in hits. Some 0.28% of all compounds tested hit in one or more screens of this group.
PI4K2A block: qHTS for small molecular inhibitors of PI4K2A; purified PI4K2A, ADP-Glo luminescence, 1 h; stronger effect = lower value; activity change, negative = inhibition, % at 76.9 µM; actives 0.13% (n = 420,000); AID 1346378, 2018; in the data active means activity change below about -50%; inconclusive means mostly about -30% to -49%
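In this quantitative HTS, ADP production by PI4K2A was quantified luminescently after 1 h at ambient temperature; 100 microM adenosine served as plate-quality control.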
USP2a inh: qHTS Assay for Inhibitors of Ubiquitin-specific Protease USP2a Using CHOP2 as the Reporter | USP2 core, Ub-CHOP2 coupled fluorogenic reporter, 485/531 | actives 0.01% (n = 330,000) | Ubiquitin carboxyl-terminal hydrolase 2 (Homo sapiens), O75604 | Potency, µM (highest dose often 38.3 µM), hits mostly inhibitors
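Deubiquitinase activity read as fluorescence (485/531 nm) after Ub-CHOP2 cleavage activates the enterokinase reporter on its substrate; USP2 core 10nM, Ub-CHOP2 and substrate 25nM each, 30min compound preincubation then 60min RT; data normalized to NEM, curves fitted.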
Pin1 inh: qHTS Assay to Find Inhibitors of Pin1. actives 0.009% (n = 390,000). Peptidyl-prolyl cis-trans isomerase NIMA-interacting 1 (Homo sapiens), Q13526. Pin1 FP peptide displacement, HiFluor488, 10 min. Potency, µM (titrated, usually from 115 µM), hits mostly inhibitors; active means well fitted inhibition curve with a large enough effect in the polarisation, with a control signal flat, not every such curve was filed as active; inconclusive means small, poorly fitted or top-dose-only effect, or effect the other way, or a change in a side signal; inactive means no such curve, though single readings can be large or run the other way; the % refers to the polarisation
Tb PFK block: qHTS Assay to Find Inhibitors of T. brucei phosphofructokinase | ATP-dependent 6-phosphofructokinase (Trypanosoma brucei brucei), O15648 | T. brucei PFK, ADP-Glo luminescence | Potency, µM (series often up to 57.5 µM), usual class: inhibitors | actives 0.17% (n = 330,000) | AID 485367, 2010; further: nearly all actives have a fitted effect of over 60% in size
Target sequence (O15648 whole entry, looked up): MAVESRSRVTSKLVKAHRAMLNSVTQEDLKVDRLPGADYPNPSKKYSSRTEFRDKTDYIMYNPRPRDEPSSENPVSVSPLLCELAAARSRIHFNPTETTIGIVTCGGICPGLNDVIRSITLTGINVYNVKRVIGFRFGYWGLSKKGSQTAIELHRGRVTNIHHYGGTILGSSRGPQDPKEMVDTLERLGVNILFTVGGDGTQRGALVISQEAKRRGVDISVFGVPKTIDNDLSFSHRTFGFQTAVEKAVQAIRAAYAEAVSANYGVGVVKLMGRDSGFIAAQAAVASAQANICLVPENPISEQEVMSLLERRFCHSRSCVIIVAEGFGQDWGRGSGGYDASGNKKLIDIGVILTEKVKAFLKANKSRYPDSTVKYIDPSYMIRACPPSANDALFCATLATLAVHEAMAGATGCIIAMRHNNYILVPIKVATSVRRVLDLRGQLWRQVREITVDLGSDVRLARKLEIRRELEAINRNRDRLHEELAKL
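Compounds were pin-transferred as a titration series up to 57 uM into substrate buffer (0.5 mM F6P, 0.1 mM ATP, pH 8.0), then 1.25 nM PFK was added and reactions ran 45 min before ADP-Glo detection.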
PGK inhibitor: qHTS Assay to Find Inhibitors of Phosphoglycerate Kinase; Phosphoglycerate kinase, glycosomal (Trypanosoma brucei brucei), P07378; actives 0.043% (n = 380,000); PGK/GAPDH coupled, Kinase-Glo luminescence, 60 min; Potency, µM (highest dose often 57.5 µM), actives largely listed as inhibitors; AID 602233, 2012; further: nearly all actives have a fitted effect of over 60% in size
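Luminescent ATP detection (Kinase-Glo Plus) follows a 60-minute room-temperature incubation, with wells lacking PGK as controls. Buffer: 100 mM TEA (pH 7.6), 5 mM MgCl2, 0.01% Tween-20. Coupling enzyme GAPDH (100 nM final) supplies unstable 1,3-BPG in-well.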
Hits are given with their value; . = inactive; ? = inconclusive; / = not tested or not shown. Unless noted, the call rests on the fitted dose curve; in most records, active means well fitted curve in the direction sought with a large enough effect; inconclusive means small, poorly fitted or top-dose-only effect, or another doubt; inactive means no such curve, though single readings can be large; an effect the other way counts as inactive or inconclusive.

SMILES | PI4K2A block | USP2a inh | Pin1 inh | Tb PFK block | PGK inhibitor
CC(CC(C#N)(c1ccccc1)C(C)C)N(C)C (stereo unspecified) | . | / | / | / | /
CN(CCC#N)C(=O)COC(=O)c1c2c(nc3ccccc13)/C(=C\c1ccco1)CC2 | -52 | / | ? | / | .
C#CCOCCOCCOCCNc1nc(N2CCN(C(=O)CCCCCCCCCCNC(=O)[C@H]([C@@H](C)CC)n3cc(CCCCCN)nn3)CC2)nc(N2CCN(C(=O)CCCCCCCCCCNC(=O)[C@H](CCCCN)n3cc(CCCC(=O)O)nn3)CC2)n1 | . | 10µM | . | . | .
CC(=O)C1CCN(c2ncc(-c3ccc4c(c3)OCCCO4)s2)CC1 | / | / | . | / | /
Cn1ncnc2c(=O)n(C)c(=O)nc1-2 | -52 | . | ? | . | ?
CC1=NOC2(C1)N(C)c1ccccc1C2(C)C (stereo unspecified) | . | . | . | . | .
CCC(=O)OC1(C)C(=O)C2=COC(c3ccc(OC)cc3)=CC2=C(Br)C1=O (stereo unspecified) | ? | . | ? | . | 20µM
CCn1c(N)nc2c1c(=O)n(C)c(=O)n2C | . | . | . | . | .
N=C1C(c2nc3ccccc3c(=O)[nH]2)=C(O)CN1CCc1ccccc1 | . | 0.79µM | . | . | .
NC(=O)C1CCN(c2ncc(-c3cccc(N4CCCCC4)c3)s2)CC1 | / | / | . | / | /
C#CCOCCOCCOCCNc1nc(N2CCN(C(=O)CCCCCCCCCCNC(=O)[C@H]([C@@H](C)CC)n3cc(CCCCCN)nn3)CC2)nc(N2CCN(C(=O)CCCCCCCCCCNC(=O)[C@@H]([C@H](C)CC)n3cc(CCCCCN)nn3)CC2)n1 | / | 5µM | / | ? | /
O=S(=O)(NCCNc1nc(-c2ccco2)nc2ccccc12)c1ccccc1 | / | / | . | / | /
Cc1ccc(C(=O)O/N=C(\N)c2ccccn2)c(Cl)c1 | -70 | . | . | ? | ?
Oc1ccc(COc2ccccc2Cl)c2cccnc12 | / | / | . | / | /
CCCc1nc2c(=O)n(C)c(=O)nc-2n(C)n1 | -61 | . | ? | . | ?
O=C(O)C[C@@H]1C(=O)O[C@@H]2C(COC(=O)c3cc(O)c(O)c(O)c3)O[C@@H](OC(=O)c3cc(O)c(O)c(O)c3)[C@@H](OC(=O)c3cc(O)c(O)c4c3[C@H]1[C@H](O)C(=O)O4)[C@H]2OC(=O)c1cc(O)c(O)c(O)c1 (stereo partly specified) | / | 0.89µM | / | 1.5µM | /
CC1CCN(CC(=O)N2c3ccccc3CCc3ccccc32)CC1 | . | . | . | . | .
CCCOc1ccc2c(c1)CC[C@@H]1[C@@H]2CC[C@]2(C)C(OC)CC[C@@H]12 (stereo partly specified) | . | / | / | / | /
CC(=O)C1CCN(c2ncc(-c3cccc(N(C)C)c3)s2)CC1 | / | / | . | / | /
CN1CCN(c2ccc(CNc3nn4c(=O)c5ccccc5nc4s3)cc2)CC1 | / | / | . | / | /
CC1=C(C)CS(=O)N(c2ccc(S(N)(=O)=O)cc2)C1 (stereo unspecified) | -52 | . | . | . | .
Cc1nc(NC(=O)/C=C/c2ccco2)sc1C | . | . | . | . | .
Nc1cccnc1Sc1ccc(Cl)cc1 | . | . | . | . | .
Nc1nc(N)c2c(OCC3CCN(Cc4ccccc4F)CC3)cccc2n1 | / | / | . | / | /
O=[N+]([O-])c1ccc(C=Nc2ccc(Cl)c([N+](=O)[O-])c2)s1 | / | . | / | 24µM | /
SMILES | PI4K2A block | USP2a inh | Pin1 inh | Tb PFK block | PGK inhibitor
COc1cccc2c1nc(C)c1cc(C)oc12 | . | . | . | . | .
O=C(CCS(=O)(=O)c1ccc(Br)cc1)NCc1ccc(F)cc1 | . | . | . | 24µM | ?
CN1CCN(c2cccc(Nc3nn4c(=O)c5ccc(C(F)(F)F)cc5nc4s3)c2)CC1 | / | / | . | / | /
O=c1c(-c2ccc([N+](=O)[O-])cc2)coc2c(O)c(O)ccc12 | . | . | ? | . | 8.9µM
COc1ccc2ccc3c(c2c1)N=C[C@]1(O3)N(C)c2ccccc2C1(C)C | -68 | . | . | ? | .
COc1ccc(OC)c(-c2cc(C(=O)Nc3c(C)nn(Cc4ccccc4)c3C)no2)c1 | -54 | . | . | . | .
Cc1ccc(-n2c3nc(=O)n(C)c(=O)c-3cc3ccccc32)cc1 | . | . | . | . | .
Cc1ccc(-c2ccc(C(=O)Nc3ccccc3)o2)c2ccccc12 | -55 | . | . | . | .
COc1ccc(-c2cc(C(F)(F)F)c3c(n2)sc2c(O)cc(=O)[nH]c23)c(OC)c1 | -56 | . | ? | . | .
CNS(=O)(=O)c1ccc2nc(NC(=O)/C=C/c3ccco3)sc2c1 | -62 | . | ? | . | .
Cc1ccc(-c2nc3c(=O)n(C)c(=O)nc-3n(C)n2)cc1 | / | / | . | / | /
Cc1ccc(NS(=O)(=O)c2ccc(-c3ccccc3)cc2)cc1C | / | / | . | / | /
